Screening results as filed in PubChem.
Rows were chosen to be rich in hits. Some 1.8% of all compounds tested hit in one or more screens of this group.
MIN6 prolif – MIN6 beta-cell proliferation induction | MIN6 cells proliferation, ATPlite luminescence, 48 h; cells starved in 0.2% serum; 100% = growth in 10% serum | proliferation, % at 10 µM | 0.29% of 330,000 active | AID 2380;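 active = compounds whose signal lies at least 3.5 SD above the mean of all wells on their plate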
VLA-4 inh – inhibition in a human VLA-4 binding assay. AID 2557. inhibition, % (about 7 µM as worked out from the volumes in the protocol). VLA-4 expressing cells, ligand binding flow cytometry. 0.2% of 330,000 active. P13612; in the data active = inhibition above about 50%
NRP1-CendR mod – alters CendR peptide binding to human NRP-1; O14786; FAM-RPARPAR peptide binding to NRP-1, fluorescence polarization; inhibition, % at 25 µM; 0.85% of 360,000 active; AID 602438;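 active = inhibition or corrected inhibition above about 18%, plus a signal ratio from 0.5 to 1.5, limit read from the data, passing the limit was not always enough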
A3A deaminase – inhibitors of human APOBEC3A DNA deaminase; recombinant A3A, FAM/TAMRA ssDNA deamination fluorescence; 0.41% of 330,000 active; inhibition, % at 20 µM; P31941; AID 493011;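 active = at least 40% inhibition at 20 µM here, with at most 30% in a related deaminase screen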
Target sequence (P31941 whole entry, looked up): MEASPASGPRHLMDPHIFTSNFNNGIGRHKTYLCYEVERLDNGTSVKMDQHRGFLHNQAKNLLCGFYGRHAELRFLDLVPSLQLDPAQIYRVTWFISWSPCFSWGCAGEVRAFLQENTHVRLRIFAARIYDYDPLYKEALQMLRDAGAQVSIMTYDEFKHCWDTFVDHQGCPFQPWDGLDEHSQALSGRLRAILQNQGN
A3G deaminase – blocks human APOBEC3G single-stranded DNA deamination. 0.28% of 330,000 active. Q9HC16. recombinant A3G, ssDNA deamination FAM/TAMRA fluorescence. inhibition, % at 20 µM;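 active = inhibition of at least 40% at 20 µM, with no more than 30% in the related APOBEC3A deaminase screen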
Target sequence (Q9HC16 whole entry, looked up): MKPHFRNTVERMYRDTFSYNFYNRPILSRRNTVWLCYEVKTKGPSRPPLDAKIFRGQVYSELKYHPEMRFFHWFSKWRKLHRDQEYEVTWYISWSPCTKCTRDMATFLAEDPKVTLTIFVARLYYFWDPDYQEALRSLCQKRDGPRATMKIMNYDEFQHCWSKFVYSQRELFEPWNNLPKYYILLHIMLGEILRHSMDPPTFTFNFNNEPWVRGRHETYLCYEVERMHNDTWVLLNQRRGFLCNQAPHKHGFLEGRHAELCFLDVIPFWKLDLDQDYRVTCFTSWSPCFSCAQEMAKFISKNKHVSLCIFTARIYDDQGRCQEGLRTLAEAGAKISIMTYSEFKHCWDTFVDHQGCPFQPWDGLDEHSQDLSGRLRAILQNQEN
APOBEC3A confirm – confirmation of human APOBEC3A DNA deaminase inhibitors | shares compounds with A3A deaminase | recombinant A3A, ssDNA deaminase UDG fluorescence assay | inhibition, % at 20 µM | 63% of 1,400 active;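 active = inhibition reaching a set limit, 80% of the first screen's cutoff, at 20 µM in any replicate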
UDG ctr A3A – counter-screen for APOBEC3A inhibitors: UDG; shares compounds with A3A deaminase; UDG counterscreen, FAM/TAMRA uracil oligo fluorescence; inhibition, % at 20 µM; 1,000 tested, under 10 active; call rule not given here
Large screens that a line does not name were inactive (follow-up assays come after a bar, where shown).

CCOC(=O)CN1C(=O)S/C(=C\c2ccc(-c3ccc(C(=O)O)c(Cl)c3)o2)C1=O	A3A deaminase 58 | APOBEC3A confirm 40 | UDG ctr A3A inactive
COc1cccc(NC(=O)c2ccc[n+](C)c2)c1	A3A deaminase 77 | APOBEC3A confirm 75 | UDG ctr A3A inactive
O=C(NCCc1ccccc1)C(=O)NCC1OCCN1S(=O)(=O)c1ccc(F)cc1 (centres undefined)	none
CCOc1ccccc1NC(=S)N1CCN(c2ccc(OC)cc2)CC1	A3A deaminase 83 | APOBEC3A confirm inactive | UDG ctr A3A inactive
C[N+]1(CN2C(=O)C3C4C=CC(C4)C3C2=O)CCCCC1 (centres undefined)	A3A deaminase 68 | APOBEC3A confirm 68 | UDG ctr A3A inactive
N/C(=N\OC(=O)Cc1ccc([N+](=O)[O-])cc1)c1ccc([N+](=O)[O-])cc1	A3A deaminase 53 | APOBEC3A confirm inactive | UDG ctr A3A inactive
CCn1c(C)[n+](CC)c2ccc(S(=O)(=O)NC)cc21	A3A deaminase 76 | APOBEC3A confirm 49 | UDG ctr A3A inactive
COc1ccccc1N(C)S(=O)(=O)c1ccc(C(=O)NCC(C)C)cc1	none
O=C(CC1(O)C(=O)Nc2ccccc21)c1ccc2c(c1)OCO2 (centres undefined)	A3A deaminase 79 | APOBEC3A confirm inactive | UDG ctr A3A inactive
CC(C)N(C(C)C)S(=O)(=O)c1ccc(NC(=O)c2cnccn2)cc1	none
COc1ccc(C2=[N+](C)CCn3cccc32)c(OC)c1	A3A deaminase 63 | APOBEC3A confirm 73 | UDG ctr A3A inactive
COc1ccc(OC2CCN(C(=O)Nc3ccc(C)cc3)CC2)cc1	none
CC(C)N(CC(N)=O)c1ccc(S(=O)(=O)N2CCCC2)cn1	none
COCCn1c(N)c(N(Cc2ccccc2)C(=O)C2=COCCO2)c(=O)[nH]c1=O	A3A deaminase 49 | APOBEC3A confirm inactive
Cn1c(SCC(=O)N2CCOCC2)nnc1-c1cccc(NC(=O)c2ccccc2)c1	A3A deaminase 64 | APOBEC3A confirm 66 | UDG ctr A3A inactive
COC(=O)C=C1CCC2C3CC(F)C4(O)CC(=O)CCC4(C)C3C(=O)CC12C (centres undefined)	none (no result: MIN6 prolif, VLA-4 inh, A3A deaminase, A3G deaminase)
COc1ccc(CN2CCC(C(=O)c3ccc(Cl)cc3)CC2)cc1	none
Cc1cc(NC(=O)CSc2nc(N)c(NC(=O)c3ccccc3)c(=O)[nH]2)no1	none
CC(C)Nc1nc(NC(C)C)nc(N(C)n2cnnc2)n1	A3A deaminase 41 | APOBEC3A confirm inactive
CCOC(=O)/C=C/[C@H]1CC(c2ccccc2)(c2ccccc2)CO1	none
CCCNC(=S)Nc1ccc(Nc2ccccc2)cc1	none
Cc1ccc(S(=O)(=O)N2CCN(CCOc3cccc(C)c3)CC2)cc1	none
CCOc1ccc(N(CC(=O)N/N=C/c2ccccn2)S(=O)(=O)c2ccc(Cl)cc2)cc1	none
O=c1[nH]c(=O)n(C2OC(CO)C(O)C2O)cc1Br (centres undefined)	none
COc1ccc(N(CC(=O)NCC(C)C)S(=O)(=O)c2ccccc2)cc1	A3A deaminase 41 | APOBEC3A confirm inactive
CC(Nc1ccc(F)cc1)=[N+](C)CCNS(=O)(=O)c1ccc(Cl)cc1	A3A deaminase 55 | APOBEC3A confirm inactive
N#CC1(NC(=O)COc2ccc(S(=O)(=O)N3CCCC3)cc2[N+](=O)[O-])CCCCC1	A3A deaminase 51 | APOBEC3A confirm inactive
O=C(NCC1CCCO1)c1nn2c(C(F)(F)F)cc(-c3ccco3)nc2c1Cl (centres undefined)	none
Cc1ccn(CCC(=O)N2CCc3ccccc32)n1	NRP1-CendR mod 20, A3A deaminase 91 | APOBEC3A confirm inactive | UDG ctr A3A inactive
Cc1ccc2c(c1)S/C(=C/c1ccc[n+](C)c1)N2CCO	A3A deaminase 70 | APOBEC3A confirm 84 | UDG ctr A3A inactive
Cc1ccc2c(c1)C(c1ccncc1)=NNC(c1ccccc1)=N2	none
CN1CCC(=NNC(=O)CN(c2ccccc2)S(=O)(=O)c2ccccc2)CC1	none
COCc1cc(C)nc(SCC(=O)Nc2ccc(N3CCOCC3)cc2)c1C#N	none
CC(C)(C)NC(=O)c1cnn2c1NC(c1ccc(F)cc1)CC2C(F)(F)F (centres undefined)	none
COc1ccc2c(c1)c1c(c(=O)n(-c3ccc(C)cc3)c(=O)n1CC(=O)NCC1CCCO1)n2C (centres undefined)	none (no result: MIN6 prolif, VLA-4 inh, A3A deaminase, A3G deaminase)
O=C(N[C@@H](Cc1ccccc1)C(=O)OCc1ccccc1)c1ccco1	none
O=C(CSc1nc2ccccc2[nH]1)N=Nc1c(O)[nH]c2ccccc12	none
C[n+]1ccc(/C=C/c2ccccc2O)c2ccccc21	A3A deaminase 64 | APOBEC3A confirm 65 | UDG ctr A3A inactive
CCOc1ccccc1OCCC(=O)OCC(=O)Nc1c(C)cc(C)cc1C	A3A deaminase 62 | APOBEC3A confirm inactive
CC(C)(C)NC(=O)c1ccc(NC(=O)c2ccccc2-c2ccccc2C(=O)O)cc1	none
O=C(O)C1C2C=CC(C2)C1C(=O)N1CCN(C/C=C/c2ccccc2)CC1 (centres undefined)	A3A deaminase 47 | APOBEC3A confirm inactive
CCCn1c(SCC(=O)Nc2cccnc2Cl)n[nH]c1=O	none
CC(=O)c1cccc(NC(=O)CCn2c(=S)oc3ccccc32)c1	none
Cc1ccc(Nc2nc(-c3ccc(S(=O)(=O)N4CCCC4)cc3)cs2)cc1C	A3A deaminase 87 | APOBEC3A confirm inactive | UDG ctr A3A inactive
COc1ccccc1-c1nnc(SCC(=O)Nc2ccc(S(N)(=O)=O)cc2)n1N	none
CC1(c2ccccc2)NC(=O)N(CC(=O)Nc2ccccc2C(=O)NC2CC2)C1=O (centres undefined)	none
CCOc1ccc(NC(C(=O)Nc2cccc(C(C)=O)c2)c2ccccc2)cc1 (centres undefined)	A3A deaminase 43 | APOBEC3A confirm inactive | UDG ctr A3A inactive
Cn1nnnc1SCC(=O)Nc1ccc(Br)cc1Cl	A3A deaminase 50 | APOBEC3A confirm 49 | UDG ctr A3A inactive
COc1ccc(N(CC(=O)NCCSc2ccc(C)cc2)S(=O)(=O)c2ccccc2)c(OC)c1	A3A deaminase 54 | APOBEC3A confirm 40 | UDG ctr A3A inactive
CC1CCCC(NC(=O)NC(=O)COC(=O)c2ccc(O)cc2O)C1C (centres undefined)	A3A deaminase 85 | APOBEC3A confirm 33 | UDG ctr A3A inactive
